In PubChem BioAssay AID540364 (The Scripps Research Institute Molecular Screening Center, 2011):
Out of some 360,000 compounds screened, about 2,000 (0.56%) were called active. This is one part of a sample in which actives are shown more often than they occur. Values without a mark were called inactive.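 Rule for the calls: active = activation above the average of all compounds screened plus 3 SD, cutoff fixed separately per campaign (cut at about 7.5% in these data); inactive = the rest.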

test: GAA850 frataxin promoter reporter upregulation – cell-based, luciferase luminescence, HEK293 lucGAA850, primary screen (AID 540364); details: HEK293 lucGAA850 FXN promoter luciferase reporter, 24 h; at 6 µM; hits give high values;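 note: 0% = DMSO wells and 100% = 10 µM SAHA wells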

For `O=C1C2(Cl)C3(Cl)C4(Cl)C(Cl)(Cl)C5(Cl)C3(Cl)C1(Cl)C5(Cl)C24Cl` (stereo not given), the activation was 9.58% (active).
In the case of `CC(C)(C)c1ccc(OC(=O)N2CCCCC2)cc1`, the activation is reported as 8.59% (active).

Going from `COc1ccc(Br)cc1CNCCc1cccc(Cl)c1` to `COc1ccc(-n2c(-c3ccccc3)nc3ccccc3c2=O)cc1`, the activation rises from -0.31% to 0.96%.

Compared with `O=C(c1cc2nc(-c3ccccc3)cc(-c3ccccc3)n2n1)N1CCC2(CC1)OCCO2`, `O=C(Nc1cccc(OC(=O)N2CCCCC2)c1)N1CCOCC1` is lower in activation: -0.55% for the first, -1.14% for the second.

First: NCC(O)c1ccc(O)cc1 (stereo not given)
Second: CCN(CC)P(=O)(Oc1cccc(C)c1)N(CC)CC
The activation of the first is higher: 2.36% for the first, -1.37% for the second.

Compared with `CN1CCN(C(=O)COc2ccc(C(C)(C)C)cc2Br)CC1`, `CC(=C1C(=O)c2ccccc2C1=O)N1CCN(CCN=Cc2c(O)n(C)c(=O)n(C)c2=O)CC1` is higher in activation: -0.38% for the first, 1.17% for the second.
